Measurements from PubChem BioAssay (NCI).
This is part of a sample that, as a whole, favours compounds with a hit. Of some 79,000 tested, about 15% had one in any assay. Activity calls are given as the source filed them. No stated cut-off is given here; in the data, active means growth inhibition above about 70%; inactive means the rest.

Key:
[1] = NCI Yeast Anticancer Drug Screen. Data for the rad50 strain (AID 155);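 further: 0% = growth of vehicle-only cultures of the same strain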; details: S. cerevisiae rad50 strain growth inhibition; at 50.0 µM; active compounds read high
In short: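 Yeast carrying a defined DNA repair defect were exposed to test compounds, and growth was compared with vehicle-treated controls to give percent inhibition.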

[2] = NCI Yeast Anticancer Drug Screen. Data for the mec2-1 strain (AID 157); details: S. cerevisiae mec2-1 strain, at 50.0 µM, active compounds read high
In short: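 Mutant yeast (mec2-1) grown with compound; growth inhibition relative to vehicle control reported.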

[3] = NCI Yeast Anticancer Drug Screen. Data for the sgs1 mgt1 strain (AID 161);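 further: 0% = growth of cultures given vehicle only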; details: S. cerevisiae sgs1 mgt1 strain, at 50.0 µM, active compounds read high
In short: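 Compounds are added to genetically altered yeast, and growth is compared with cultures given vehicle alone to give percent inhibition.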

[4] = NCI Yeast Anticancer Drug Screen. Data for the cln2 rad14 strain (AID 165);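 further: 0% = growth equal to vehicle treated cultures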; details: S. cerevisiae cln2 rad14 strain, at 50.0 µM, active compounds read high
In short: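 Readout is yeast growth inhibition versus vehicle-treated controls, using a strain with cln2 and rad14 alterations exposed to compound.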

[5] = NCI Yeast Anticancer Drug Screen. Data for the bub3 strain (AID 167); details: S. cerevisiae bub3 mutant strain, at 50.0 µM, active compounds read high
In short: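 Compounds were applied to a genetically altered yeast strain carrying a cell-cycle control defect. Growth inhibition was scored against vehicle-treated controls.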

[6] = NCI Yeast Anticancer Drug Screen. Data for the mlh1 rad18 strain (AID 175); details: S. cerevisiae mlh1 rad18 strain growth inhibition; at 50.0 µM; active compounds read high
In short: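 Genetically defined yeast (DNA repair-deficient) exposed to compounds; growth inhibition determined relative to vehicle.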

Measured: growth inhibition

N#CC1C(C#N)C2CCC1C1N=NN(c3ccccc3)C21 (stereo not given)
inactive: [1] -16.4% | [2] -12.1% | [3] -10.8% | [4] -19.1% | [5] 17.9% | [6] -28.6%

OC(c1nc2ccccc2s1)(C(F)(F)F)C(F)(F)F
inactive: [1] -14.2% | [2] -20.1% | [3] -9.5% | [4] 18.4% | [5] -13% | [6] 38.4%

O=C1CCC2(O1)c1ccc(O)cc1Oc1cc(O)ccc12
inactive: [1] 1.05% | [2] -24.1% | [3] -17.4% | [4] -3.9% | [5] 7.6% | [6] -7.3%

S=C(OCCCCCn1cnc2c(=S)nc[nH]c21)Oc1ccccc1
inactive: [1] -13% | [2] 16% | [3] 7.1% | [4] -45.8% | [5] -5.25% | [6] -12.7%

O=C(COc1ccc(Cl)cc1)N(c1ccccc1)C1CCCCC1
active: [1] 95.9% | [2] 98.3% | [3] 97.5% | [4] 96.2% | [5] 95.2% | [6] 96.9%

CC12CCC(=O)C=C1CCC1C2CCC2(C)C1CCC2(O)C(=O)Cn1c(=O)[nH]cc(F)c1=O (stereo not given)
inactive: [1] -0.8% | [2] -1.2% | [3] 5.75% | [4] 10.8% | [5] -1.2% | [6] 11.4%

C=CCNC(=O)/C=C/C
inactive: [1] 1.95% | [2] 0.65% | [3] -2.1% | [4] 1.8% | [5] 9.75% | [6] -4.35%

N#CC1(C2CC(=O)N(c3ccccc3)C2=O)CCCCC1=O (stereo not given)
inactive: [1] 10.4% | [2] -21.7% | [3] 26.5% | [4] -3.1% | [5] 2% | [6] -6.7%

COc1ccc(CC2=NCCc3cc(OCc4ccccc4)c(OC)cc32)cc1OCc1ccccc1
active: [5] 78.5% | [6] 93.8%
inactive: [1] 66.8% | [2] 55% | [3] 52.5% | [4] 30.6%

CC(C)(C)c1cc[n+](C[n+]2ccc(C(C)(C)C)cc2)cc1
inactive: [1] 4.8% | [2] -12.2% | [3] -0.45% | [4] -13.4% | [5] -22.9% | [6] -5%

CC(C)(C)c1ccc(O)c(Cl)c1
inactive: [1] -15.8% | [2] -7.65% | [3] -5.9% | [4] -7.85% | [5] -11.1% | [6] 10.2%

CCN(CC)CCOc1ccc(Cc2nc3c([nH]2)c(=O)n(C)c(=O)n3C)cc1
inactive: [1] 21.6% | [2] 2.85% | [3] 14.2% | [4] 34.5% | [5] 5.1% | [6] 11.3%

CCOC1NC(=O)Oc2ccccc21 (stereo not given)
inactive: [1] 4.2% | [2] 0.5% | [3] 8.1% | [4] 7.35% | [5] 10.9% | [6] -37.4%

O=c1c2c(-c3cc(-c4ccccc4)nc4[nH]n(-c5ccccc5)c(=O)c34)cc(-c3ccccc3)nc2[nH]n1-c1ccccc1
inactive: [1] 0.45% | [2] -6.2% | [3] 0.35% | [4] -38.5% | [5] 4.85% | [6] -22.6%

Cn1nnc(C(=O)O)n1
inactive: [1] -7.75% | [2] -4.35% | [3] -4.7% | [4] -19.8% | [5] -11.4% | [6] -10.8%

COc1cc(C2(C)SCCCS2)c(I)c(OC)c1OC
inactive: [1] -8.55% | [2] -3.05% | [3] -8.15% | [4] 13.2% | [5] 2.85% | [6] -14.4%

Cc1ccccc1NC(=O)CC(=O)n1nc(-c2ccccc2)c(N=Nc2ccc([N+](=O)[O-])cc2)c1-c1ccccc1
inactive: [1] 46.4% | [2] 10.4% | [3] 56% | [4] 30.9% | [5] 52.8% | [6] 42.9%

N#CC1=C(N)CCC(C#N)(c2ccccc2)C1 (stereo not given)
inactive: [1] 2.4% | [2] 2% | [3] 22.4% | [4] 14.8% | [5] 22.8% | [6] 8.2%

CC1=C(CC2C(=O)N(c3ccccc3)S(=O)(=O)NC2C)C(=O)N(c2ccccc2)S(=O)(=O)N1C (stereo not given)
inactive: [1] 20.1% | [2] 4% | [3] -14% | [4] -17.1% | [5] -1.65% | [6] 8.5%

COc1ccc(N=Nc2c(-c3ccccc3)nn(C(=O)CC(=O)Nc3cccc(Cl)c3)c2-c2ccccc2)cc1
inactive: [1] -2.65% | [2] 5.9% | [3] -6.3% | [4] 12.6% | [5] 26.3% | [6] -13.5%

Cc1cnc2cc(Cl)ccc2c1NCCN(CC(C)C)CC(C)C
inactive: [1] -11% | [2] 0.7% | [3] -10.6% | [4] -22.5% | [5] 0.05% | [6] -30.8%

COc1ccc2c(c1)-c1cc(OC)ccc1C2c1ccccc1
inactive: [1] -1.1% | [2] -9.15% | [3] -7.6% | [4] -57.5% | [5] 5.15% | [6] -7.25%

Cn1c(=O)cc2[nH]c3ccccc3n2c1=O
inactive: [1] 9.5% | [2] 22.4% | [3] -10% | [4] -5.7% | [5] 4.6% | [6] -19.7%

Cc1ccc(C)c(NC(=O)Oc2cc(C)c(Cl)cc2C(C)C)c1
active: [1] 85.8% | [2] 99.2% | [3] 98.5% | [4] 72.8% | [5] 98.5% | [6] 98.8%

CN1NC(=O)SC(=O)c2ccccc2C1=O
inactive: [1] -16.4% | [2] 22% | [3] 0.1% | [4] -12.1% | [5] 0.15% | [6] 0.65%

CCOC(C)(OCC)c1ccccc1
inactive: [1] -9.15% | [2] 20.6% | [3] -2.1% | [4] 23.5% | [5] 8.55% | [6] 29.4%

NC(N)=NCCCC(O)C(=O)O (stereo not given)
inactive: [1] -10.6% | [2] -11.8% | [3] -6.85% | [4] -2.95% | [5] 2.25% | [6] 0.85%

CC(=O)Nc1cnc2ccccc2c1
inactive: [1] 9.65% | [2] -0.4% | [3] 7.1% | [4] -2.8% | [5] 4.6% | [6] -15.7%

O=C(O)c1ccc(S(=O)(=O)c2cccc(Cl)c2)cc1
inactive: [1] 0.85% | [2] 7.8% | [3] 8.65% | [4] -18.7% | [5] -16.1% | [6] 6.45%

Cc1cc(S(=O)(=O)O)cc(Cl)c1N
inactive: [1] -11.3% | [2] -27.9% | [3] -0.85% | [4] -0.5% | [5] -23.8% | [6] -9.4%

O=c1[nH]c2ccccc2c(O)c1/C=N/C(=S)NC1CCCCC1
inactive: [1] -14.6% | [2] -36.3% | [3] -7.55% | [4] 14.9% | [5] 3.45% | [6] 9.25%

Cc1cc(C(=O)/C=C(\C(=O)c2ccccc2)c2ccccc2)ccc1Cl
inactive: [1] 18.8% | [2] 10.7% | [3] 6.65% | [4] -0.55% | [5] 0.6% | [6] 11.3%

CCCCCN(C=O)c1ccccc1
inactive: [1] -4.25% | [2] -13.7% | [3] -19.9% | [4] -13.6% | [5] -7.4% | [6] -2.5%

CC(=O)NC1(C)CC[C@H]2CC1C(C)=NC2(C)C (stereo not given in full)
inactive: [1] -13.2% | [2] -3.95% | [3] -6.9% | [4] 2.85% | [5] -8.15% | [6] -14.3%

CCNc1ccc(Cl)cc1[N+](=O)[O-]
inactive: [1] -28.8% | [2] -66.2% | [3] 11.9% | [4] -6.95% | [5] -33.4% | [6] -26.6%

COc1cc(Br)c(C=O)cc1OC
inactive: [1] 10.5% | [2] 22.9% | [3] 13.6% | [4] -16.1% | [5] 2.95% | [6] 5.5%

COc1ccc(CCCCl)c(C2=NCCc3ccccc32)c1
inactive: [1] 25.2% | [2] 12.7% | [3] -17.3% | [4] 12.2% | [5] -0.55% | [6] 1.95%

O=C1CSC(=O)N1
inactive: [1] -24.3% | [2] -14.4% | [3] -0.2% | [4] -32.8% | [5] -38% | [6] -41.5%

CS(=O)CCNC(=O)NS(=O)(=O)c1ccc(Cl)cc1 (stereo not given)
inactive: [1] -2% | [2] -18.9% | [3] -11.3% | [4] -10.2% | [5] 3.05% | [6] -3.15%

COC(=O)c1cc(=O)c2scc(C)[n+]2[nH]1
inactive: [1] -5.4% | [2] -10.8% | [3] 18.9% | [4] 9.55% | [5] -3.05% | [6] -5.3%
